The supplement of paper PMC11001985
Values without a mark were called inactive.

Molecular target: HSP90AA1 (UniProt P07900)
Experiment: lysine labeling ratio R10:1 (500 µM / 50 µM probe), SILAC-ABPP in living cells; higher = lower intrinsic lysine reactivity toward the probe, active = 2 or less
Conditions: HeLa, probe concentrations 500 vs 50 µM
Procedure: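 Living HeLa cells (SILAC light/heavy) in PBS at room temperature were labeled with 50 µM versus 500 µM of the lysine-reactive, reductant-cleavable probe OPA-S-S-alkyne (SILAC labeling time not stated). Probe-modified peptides were CuAAC-biotinylated, captured on neutravidin and eluted with DTT/IAA, then quantified by LC-MS/MS. R = median peptide ratio per lysine (500/50 µM), combined over 3 forward and 3 reverse SILAC replicates. Ratios are capped at 20; R < 2 = hyper-reactive.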

C#CCNC(=O)CCSSCCC(=O)NCCc1ccc(C=O)c(C=O)c1
lysine labeling ratio R10:1 (lysine site: K58): 3.2 | lysine labeling ratio R10:1 (lysine site: K84): 4.81 | lysine labeling ratio R10:1 (lysine site: K457): 0.935 (active) | lysine labeling ratio R10:1 (lysine site: K458): 2.96 | lysine labeling ratio R10:1 (lysine site: K585): 6.47 | lysine labeling ratio R10:1 (lysine site: K632): 5.33
